Screens deposited in PubChem by National Center for Advancing Translational Sciences (NCATS).
The list is not random: actives were taken first. Their share in the collection is about 1.7%.
PTHR1 ag: agonists of human PTHR1 parathyroid hormone receptor; Q03431; HEK293 GP2 PTHR1 cells, GloSensor cAMP luminescence, 1 h; Potency, µM (highest dose often 115 µM), without a hit: at the top dose activation, actives largely listed as activators; 410,000 compounds, 0.075% hits; AID 743266; note: potency is the fitted concentration of half-maximal effect; nearly all actives have a fitted effect of over 55% in size
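HEK-293-derived GP2 cells expressing PTHR1 and a GloSensor cAMP reporter, 3,000/well, plated overnight, given luciferin plus IBMX (each 0.5 mM as added) for 1 h at 37 °C, then compound for 1 h at 37 °C. Luminescence was read after 15 min at room temperature.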
GLP-1R agonist: agonists of human GLP-1 receptor. 380,000 compounds, 0.007% hits. Potency, µM (highest dose often 45.6 µM), inactives show at the top dose activation, actives largely listed as activators. P43220. HEK293 GLP-1R CRE-luciferase, luminescence, 4-6 h; cells express a hypersensitive GLP-1R form; note: potency is the fitted concentration of half-maximal effect; % of control where 0% means no effect
LDHA block: blocks human lactate dehydrogenase A; P00338; purified LDHA, NADH/diaphorase-resazurin fluorescence; stronger effect = lower value; activity change, % (values are at about 110 or 230 µM); 480,000 compounds, 0.15% hits; in the data active = activity change below about -30%; inconclusive = mostly about -25% to -30%;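 note: plate controls were DMSO wells for no effect and wells without enzyme for full effect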
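Resorufin fluorescence (ex540/em590), read at 0 and 20 min after diaphorase/resazurin addition, reports the NADH left after a 5 min room-temperature reaction of 2 nM human LDH5 with 0.06 mM NADH and 0.2 mM pyruvate.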
IDH1 R132H inh: inhibitors of human mutant IDH1 R132H | O75874 | IDH1-R132H enzyme, NADPH consumption, diaphorase/resazurin fluorescence | Potency, µM (highest dose often 76.6 µM), without a hit: at the top dose activity change, negative = inhibition, usual class: inhibitors | 390,000 compounds, 0.093% hits; note: potency is the fitted concentration of half-maximal effect; % is set by controls: 0 for no effect and ±100 for the full control effect; nearly all actives have a fitted effect of over 65% in size
Target sequence (O75874 whole entry R132H, stated change not applied): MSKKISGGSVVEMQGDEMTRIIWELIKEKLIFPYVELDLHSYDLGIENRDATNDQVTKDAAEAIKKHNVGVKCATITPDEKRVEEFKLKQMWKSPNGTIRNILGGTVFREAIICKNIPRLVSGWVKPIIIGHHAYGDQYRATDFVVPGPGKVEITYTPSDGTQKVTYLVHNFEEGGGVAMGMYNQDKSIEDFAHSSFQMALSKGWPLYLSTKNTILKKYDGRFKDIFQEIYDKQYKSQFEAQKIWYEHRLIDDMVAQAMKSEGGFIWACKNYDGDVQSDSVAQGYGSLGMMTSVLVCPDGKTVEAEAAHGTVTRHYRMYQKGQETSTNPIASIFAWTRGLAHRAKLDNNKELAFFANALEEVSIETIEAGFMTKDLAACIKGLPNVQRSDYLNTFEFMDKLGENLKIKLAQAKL
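IDH1-R132H (0.5 ug/mL) preincubated 30 min with compound, then NADPH (0.016 mM) and alpha-KG (2 mM) added; 80 min at RT, pH 7.5. Remaining NADPH coupled via diaphorase/resazurin to fluorescence (540/590 nm); concentration-response curves normalized to no-enzyme control.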
GLP1R inv ag: inverse agonists of human GLP-1 receptor; P43220; HEK293 GLP-1R CRE-luciferase, luminescence, 24 h; GLP-1R form is constitutively active; Potency, µM (doses to about 38.3 µM), without a hit: at the top dose activity change, negative = inhibition, actives largely listed as inhibitors; 410,000 compounds, 1.6% hits; AID 624417; note: potency is the fitted concentration of half-maximal effect; % is set by controls: 0 for no effect and ±100 for the full control effect; nearly all actives have a fitted effect of over 55% in size
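Using stably transfected HEK293 (constitutively active GLP-1R, cAMP-luciferase reporter), compounds were incubated 24 hr and luciferase measured by luminescence.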
HEK293 tox: cytotoxic in the GLP-1 receptor inverse agonist counter-screen; 410,000 compounds, 0.13% hits; HEK293 cAMP-luciferase reporter cells, luminescence, 24 h; Potency, µM (titrated, usually from 38.3 µM), for the others: at the highest dose activity change, negative = inhibition, most hits filed as inhibitors;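 note: loss of luciferase light is scored as toxicity; potency is the fitted concentration of half-maximal effect; % is set by controls: 0 for no effect and ±100 for the full control effect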
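1536-well qHTS counterscreen of the MLSMR; 200 cells/uL, 12 h pre-incubation, 23 nL cpd, 24 h at 37 deg C 5% CO2, luciferase detection reagent, 12 min RT, luminescence. Inhibition = undesired.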
* marks the source's active call; other numbers are inactive results; i = inactive; ? = inconclusive; . = no result given; ! = not confirmed by another sample; [ ] = remark or other dose. Unless noted, calls come from the whole dose curve; as a rule, active = well fitted curve in the direction sought with a large enough effect; inconclusive = small, poorly fitted or top-dose-only effect, or another doubt; inactive = no such curve, though single readings can be large; an effect the other way counts as inactive or inconclusive.

SMILES	PTHR1 ag	GLP-1R agonist	LDHA block	IDH1 R132H inh	GLP1R inv ag	HEK293 tox
CC(C)(C)c1ccc(OCCCCCCN2CCNCC2)cc1	i	6%	-9	0%	4µM*	?
CC(=O)/C=C\c1cn(-c2ncc(C(F)(F)F)cc2Cl)c2ccccc12	-7%	-10%	-3	6%	?	-15%
CCCNC(=O)C(Cc1ccccc1C)NC(=O)c1ccc(C#N)cc1 (stereo unspecified)	-23%	5%	1	10%	20%	2.5µM*
CC(C)(C)c1ccc(C(=O)N2CCC(=O)N([C@H](COCc3ccccc3)Cc3ccccc3)CC2)cc1	i	-4%	3	.	10µM*	?
S=C(Nc1ccccn1)Nc1ccccc1Cl	i	14%	-1	3%	?	6.3µM*
Cc1c(C#N)c(N)nc2c3c(sc12)NC(=O)CC3c1ccccc1F (stereo unspecified)	.	.	1	.	.	.
O=C(NC1CCCCC1)C1COc2ccccc2O1 (stereo unspecified)	-8%	8%	-4	4%	-9%	11%
Cc1ccc(C)c(NC(=O)Cn2c(-c3nonc3N)nc3ccccc32)c1	-4%	.	-33*!	-9%	11%	15%
C/C=C(/C)C(=O)O[C@@H]1c2c(ccc3ccc(=O)oc23)O[C@@H]1C(C)(C)OC(=O)/C(C)=C\C	-29%	-1%	1	4%	13µM*	5%
COc1ccc(CN(CCC(c2ccccc2)c2ccco2)C(=O)c2ccco2)cc1 (stereo unspecified)	-4%	15%	1	-1%	?	-12%
CCOC(=O)C(CC)Oc1ccc2c(=O)c(Oc3ccccc3Br)coc2c1 (stereo unspecified)	.	.	-31*	.	.	.
CSCCC1NC(=S)N(Cc2ccccc2)C1=O (stereo unspecified)	i	19%	-8	21%	10µM*	-23%
CN(CC(=O)Nc1ccc(Cl)cc1)CC(=O)Nc1ccc(C(N)=O)cc1	i	2%	1	-7%	7%	0%
O=C1CC(c2ccccc2)Sc2ccccc2N1Cc1ccccc1F (stereo unspecified)	-26%	-1%	-2	9%	10µM*	-7%
CCO[C@@H]1OC(C(=O)N2CCN(Cc3ccc4c(c3)OCO4)CC2)=C[C@H](C2CCCCC2)[C@H]1CCCO	i	14%	-2	?	11µM*	-26%
CC(C)NC1=C(Cl)C(=O)c2ccccc2C1=O	-36%[57.5 µM]	11%	-5	-7%	0%	5.6µM*
CCCCCCC(=O)NC(Nc1ccc(S(N)(=O)=O)cc1)C(Cl)(Cl)Cl (stereo unspecified)	i	-11%	-3	-1%	8.9µM*	-14%
CC(C)NCC(O)(c1ccc(Cl)cc1)c1ccc(Cl)cc1	i	17%	2	-6%	13µM*	-8%
NC(=S)N/N=C1/CCSc2ccc3ccccc3c21	-45%	14%	-5	1%	2.2µM*	2µM*
COc1ccc(NC(=O)/C(Cl)=C(/Cl)S(=O)Cc2ccccc2Cl)cn1 (stereo unspecified)	-54%	-8%	-6	-2%	?	4µM*
CC(C)(C)C(=O)COC(=O)c1ccccc1SC1CCS(=O)(=O)C1 (stereo unspecified)	.	.	0	.	.	.
O=C(Nc1ccc(F)cc1)c1nc2ccccc2nc1N1CCCCC1	.	.	-1	.	.	.
Cc1ccsc1/C=C(\C(=O)c1ccc(OC(C)C)cc1)c1nc2ccccc2o1	i	9%	-4	3%	4µM*	2%
Cc1cc(Nc2ccc(C)c(C)c2)c2ccccc2n1	i	3%	-4	-2%	?	?
CCOC(=O)c1ccccc1NC(=O)Nc1nnc(N(C)C2CCCCC2)s1	.	.	11	.	.	.
SMILES	PTHR1 ag	GLP-1R agonist	LDHA block	IDH1 R132H inh	GLP1R inv ag	HEK293 tox
NNC(=O)c1cccc(COc2ccc3c(c2)CCC3)c1	-14%	-6%	-3	5%	1.1µM*	-9%
OCC1OC(n2cnc3c(NO)ncnc32)C(O)C1O (stereo unspecified)	.	.	8	.	.	.
OCCN1CCN(C2CCC(c3ccc(F)cc3)c3ccc(F)cc32)CC1 (stereo unspecified)	-23%	1%	1	4%	2µM*	?
O=C(N1CCOCC1)N1CCN(C(c2ccccc2)c2ccccc2)CC1	i	-14%	-2	-4%	-5%	1%
CCC(C)Sc1cccc(-c2nc3cnccn3c2NC2CCCCC2)c1 (stereo unspecified)	-22%	-2%	1	-1%	10µM*	113%
Cn1c(C=O)c(C#CC(C)(C)O)c2ccccc21	-19%	8%	-5	-20%	-17%	-9%
COc1ccc(N/C=C/C(=O)c2ccc(Br)cc2)cc1	.	.	-3	.	.	.
COC(=O)c1ccccc1-c1c2ccc(=N)cc-2oc2cc(N)ccc12	i	-1%	-58*	?	-26%	i
CC(=O)NCCNC(=O)CN(CC1CCOC1)C1CC1 (stereo unspecified)	.	.	5	.	.	.
CCOc1ccc(CNC(=O)c2ccc(-c3nc(CS(=O)(=O)c4ccccc4)c(C)o3)cc2)cc1	0%	.	-35*	18%	8%	6%
Cc1ccc(C(C)NC(=O)c2c(-c3ccccc3)noc2C)cc1C (stereo unspecified)	i	1%	-4	3%	7.9µM*	1%
CC(Sc1ncc(-c2ccccc2)o1)C(=O)NCc1ccc(F)cc1 (stereo unspecified)	.	.	3	.	.	.
Cc1ccc2c(c1)C1(CC(=O)Nc3c1cnn3-c1cccc(Cl)c1)C(=O)N2 (stereo unspecified)	.	.	-2	.	.	.
CCNC(=O)NC(=O)C(C)OC(=O)c1cc(C)nc2ccccc12 (stereo unspecified)	.	.	13	.	.	.
CCN(CC)C(=O)N1c2ccccc2C=Cc2ccccc21	-59%[57.5 µM]	1%	-2	0%	5.6µM*	-6%
Cn1c(Sc2ccccc2Cl)c(C=O)c2ccccc21	-41%	10%	0	7%	?	-13%
N#CC1=C(SCc2ccc(Cl)cc2)NC(=O)C(C#N)C12CCCC2 (stereo unspecified)	.	.	2	.	.	.
